# IP6K1 inh = Primary qHTS assay for small molecule inhibitors of Inositol hexaphosphate kinase 1 (IP6K1) | Inositol hexakisphosphate kinase 1 (Homo sapiens), Q92551 | IP6K1 kinase, ADP-Glo luminescence, 2 h; active compounds read low | activity change, % (series mostly up to about 58 µM) | 140,000 compounds, 0.81% hits; in the data active = activity change below about -25%
# Target sequence (Q92551 whole entry, looked up): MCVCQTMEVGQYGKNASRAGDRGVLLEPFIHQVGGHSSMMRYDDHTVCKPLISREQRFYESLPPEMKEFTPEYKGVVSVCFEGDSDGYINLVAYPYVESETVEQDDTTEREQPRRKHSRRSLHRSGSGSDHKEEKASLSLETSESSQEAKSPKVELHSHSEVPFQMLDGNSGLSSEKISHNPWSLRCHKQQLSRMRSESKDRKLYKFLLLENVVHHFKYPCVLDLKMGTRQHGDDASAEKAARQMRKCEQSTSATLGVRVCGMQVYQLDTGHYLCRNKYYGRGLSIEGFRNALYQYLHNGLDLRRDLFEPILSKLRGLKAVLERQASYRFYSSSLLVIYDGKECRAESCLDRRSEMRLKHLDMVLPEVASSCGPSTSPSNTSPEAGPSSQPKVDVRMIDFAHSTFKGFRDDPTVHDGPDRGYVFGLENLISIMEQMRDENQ
#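 ADP-Glo luminescence measures ADP made by human IP6K1 during a 2 h RT reaction with ATP/IP6 (mix at 1.3 mM/130 uM); top library doses 57.5 and 19.1 uM final.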
# KDM5B inh = Primary screen for KDM5B Histone Demethylases FDH-coupled qHTS | Potency, µM (top dose mostly 57.7 µM), most hits filed as inhibitors | 220,000 compounds, 2.6% hits | AID 1347165, 2019 | KDM5B demethylase, FDH-coupled NADH fluorescence (FDH is formaldehyde dehydrogenase); note: nearly all actives have a fitted effect of over 70% in size
#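 Measured: NADH fluorescence change, 30 min, RT. System: KDM5BΔAP 200 nM final, H3K4me3 peptide, α-KG, Fe(II), ascorbate, NAD⁺ plus FDH, pH 7.5 HEPES. Compounds: titrated, 10 min pre-incubation with enzyme.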
# Numbers stand for hits; - = inactive; ? = inconclusive; . = no result given. Shown are actives, neighbours in structure and some others; about 2.7% of the full set was active somewhere.
SMILES,IP6K1 inh,KDM5B inh
CC(=O)N1CCN(Cc2csc(-c3ccc(C(F)(F)F)cc3)n2)CC1,.,-
CN(C)c1ncc2c(n1)C(C)(C(=O)NCc1ccc3c(c1)OCO3)CCC2 (stereo unspecified),-,31.6µM
N#CC1C(=O)Nc2scc(-c3ccc(-c4ccccc4O)cc3)c2C1=O (stereo unspecified),-,.
CCOC(=O)c1cc2c(=O)n3ccccc3nc2n(Cc2ccco2)c1=NC(=O)c1cc(C)cc(C)c1,-,?
Cc1cn2nc(C(=O)NCc3ccc(Cl)cc3)cc2c(N(C)Cc2ccccc2)n1,-,14µM
C[S+](=O)([O-])NC1CCCN(c2ccc3nnc(-c4ccccc4)n3n2)C1 (stereo unspecified),-,.
Cn1ncc2c(C(=O)NC3CCCC3)cc(-c3ccc(C(F)(F)F)cc3)nc21,-,.
COc1ccc(-c2cc3c(=O)n(CCNC(=O)c4c(F)cccc4F)ccn3n2)cc1,-,22µM
Cc1cc2c(-c3ccccc3O)nc(-c3c(C)noc3C)cc2[nH]1,-,35µM
Cc1nn2c(N3CCC(O)C3)cc(-c3ccccc3)nc2c1C (stereo unspecified),-,28.2µM
Cc1nc(NC(=O)C2c3ccccc3C(=O)N(C3CCCC3)C23CCCC3)sc1C (stereo unspecified),-,22.4µM
Cc1cc(C)n(CCC(=O)N2CCCC(c3nnnn3C)C2)n1 (stereo unspecified),-,25.1µM
COC(=O)c1cn(CC(=O)Nc2cccc(C(C)=O)c2)c2ccccc12,.,-
CC(=O)N1CCCC2(C1)CN(C)c1ccc(C(=O)NCCc3ccccc3)cc12 (stereo unspecified),-,35.5µM
O=C(Oc1ccc2ccccc2c1)C1C2CCCC1C2c1ccccc1 (stereo unspecified),.,-
C=CCN(C)C(=O)[C@@H](C)C1CC[C@@]2(C)Cc3sc(NCCCC)nc3[C@@H](C)[C@@H]2[C@H]1O (stereo partly specified),-,35.5µM
O=C(COc1ccc(Cl)cc1Cl)Nc1ccc2oc(-c3cccnc3)nc2c1,.,-
O=C(c1ccsc1)N1CCC(Nc2cccnc2)C1 (stereo unspecified),-,13µM
Cc1ccc(C(C)C)c(OCC(=O)Nc2ccc(N3CCN(C(=O)c4ccco4)CC3)cc2)c1,.,-
Cc1cc(NC(=O)c2cccc(OC(C)C)c2)no1,.,-
CN(C)C[C@@H]1CN(c2ncccn2)C[C@H]1NC(=O)c1ccnn1C,-,28µM
COc1ccc(-c2nnc(SCc3cn4cccc(C)c4n3)o2)cc1OC,.,-
Cc1ccc2nc(/C(C#N)=C/c3cc(C)c(C)cc3C)[nH]c2c1,.,-
CCNC(=O)CSc1cc(C)c2cccc(C)c2n1,.,-
Cc1ccc(-c2cc3c(=O)n(CCNC(=O)c4cc(F)ccc4F)ccn3n2)cc1C,-,?
SMILES,IP6K1 inh,KDM5B inh
COc1cccc(CC(=O)NC2CCN(c3cc(-c4cccs4)[nH]n3)C2)c1 (stereo unspecified),-,28µM
COc1ccccc1N1CCCc2ncc(C(=O)NCCc3c[nH]c4ccccc34)cc21,-,28.2µM
O=C(Cc1ccccc1Cl)NCc1nnc2cc(-c3nc(C4CC4)no3)ccn12,-,16µM
CCc1noc(-c2cccn3c(CNC(=O)c4cccc(OC)c4)nnc23)n1,-,22.4µM
O=C(Cn1nc(-c2ccco2)ccc1=O)NC1CCCc2c1[nH]c1ccccc21 (stereo unspecified),-,?
Cc1ccc(-c2cc3c(=O)n(CCNC(=O)Cc4ccccc4Cl)ccn3n2)cc1C,-,?
COc1ccc(C(=O)N2CCCN(c3cc(-c4ccc(Cl)cc4)[nH]n3)CC2)c(C)c1,-,-
Cc1ccc(NC(=O)c2nc(S(C)(=O)=O)ncc2N(Cc2ccco2)Cc2cccs2)cc1C,-,-
CN(Cc1nc2ccccc2n1C(F)F)S(=O)(=O)c1ccccc1Br,.,-
C=CCc1ccccc1OCCN(C)Cc1ncnn1CC,-,-
COc1ccc(-c2nc(-c3c(C)noc3C)cc3c2cc(-c2ccccc2)n3C)cn1,-,28µM
COc1ccc(C(=O)NC2CCN(c3cc(-c4cccs4)[nH]n3)C2)c(C)c1 (stereo unspecified),-,14µM
CCc1ccc(-c2nc(C3CC(=O)N(c4ccc(OC)cc4)C3)no2)cc1 (stereo unspecified),-,-
COc1ccc(CNC(=O)Cn2nc(C)c3sc(-c4ccccc4)nc3c2=O)cc1,-,?
COc1ccc(CNC(=O)c2c[nH]c3ncccc23)cc1OC,-,-
Cc1nn(CC(O)c2cc(F)ccc2F)c(=O)c2ccccc12 (stereo unspecified),.,-
CN(C)c1ccc2nnc(-c3cc(C(=O)NCc4ccccc4)ccn3)n2n1,-,-
O=C(Cn1cnc2ccccc2c1=O)N(Cc1cccs1)c1ccc2c(c1)OCCO2,.,-
O=C1Cc2c(-c3ccc(C(=O)N4CCOCC4)cc3)n[nH]c2CN1Cc1ccccc1,-,-
O=C(NCc1ccc(Cl)nc1)c1cnn2c1CN(C(=O)c1ccccc1)CC2,-,-
